# Screens deposited in PubChem by The Scripps Research Institute Molecular Screening Center.
# Most compounds without a hit are left out; they make up all but 1.8% or so of the library.
# Fam108B counter – Fam108B inhibition, counter-screen for RBBP9 inhibitors | AID 1947 | recombinant Fam108B, FP-Rh probe fluorescence polarization | actives 0.33% (n = 300,000) | inhibition, % at 9.51 µM;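 active means inhibition above the screen mean inhibition plus 3 SD, computed separately per campaign, cut at about 18% in these data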;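 further: inhibitors lower polarization as less probe binds the enzyme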
# PME-1 primary – PME-1 (human) inhibition; inhibition, % at 5.9 µM; Q9Y570; actives 0.53% (n = 320,000); AID 2130; recombinant PME-1, FP-Rh probe fluorescence polarization;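 active means inhibition above the campaign mean of all compounds plus 3 SD, cut at about 26% in these data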;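 further: competitive labeling of PME-1 active site by serine hydrolase directed probe; 0% = PME-1 with DMSO and 100% = wells lacking PME-1 enzyme; inhibitors block probe labeling so polarization falls and inhibition rises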
# Target sequence (Q9Y570 whole entry, looked up): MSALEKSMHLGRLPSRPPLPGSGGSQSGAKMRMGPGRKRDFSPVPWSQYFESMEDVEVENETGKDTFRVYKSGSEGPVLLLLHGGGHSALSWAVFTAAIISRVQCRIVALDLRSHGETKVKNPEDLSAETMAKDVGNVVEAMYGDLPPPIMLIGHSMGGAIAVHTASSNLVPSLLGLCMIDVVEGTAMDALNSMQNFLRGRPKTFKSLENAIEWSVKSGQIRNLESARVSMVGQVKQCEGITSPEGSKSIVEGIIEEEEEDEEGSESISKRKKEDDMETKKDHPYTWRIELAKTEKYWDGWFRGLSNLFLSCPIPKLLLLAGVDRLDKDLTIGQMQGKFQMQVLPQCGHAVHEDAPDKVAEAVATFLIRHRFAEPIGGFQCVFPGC
# LYPLA1 counter – counter-screen for PME1 inhibitors: inhibitors of human LYPLA1; AID 2174; inhibition, % at 5.9 µM; recombinant LYPLA1, FP-Rh probe fluorescence polarization; actives 0.16% (n = 320,000); O75608;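 active means inhibition above the mean of all tested compounds plus 3 SD, set per campaign, cut at about 14% in these data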;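 further: inhibitors block serine hydrolase probe labeling of LYPLA1 so polarization falls; 0% = enzyme with DMSO and 100% = wells lacking LYPLA1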
# GSTO1 inh – counter-screen for RBBP9 inhibitors: inhibitors of human GSTO1. P78417. recombinant GSTO1, activity-based probe fluorescence polarization. inhibition, % at 5.96 µM. actives 1.1% (n = 300,000). AID 1974;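 active means inhibition above the campaign mean inhibition plus 3 SD, cut at about 35% in these data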;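 further: 0% = GSTO1-1 with DMSO and 100% = wells lacking GSTO1-1 enzyme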
# LYPLA2 counter – LYPLA2 (human) inhibition in PME1 counter-screen; O95372; recombinant LYPLA2, FP-Rh probe fluorescence polarization; inhibition, % at 5.9 µM; actives 0.38% (n = 320,000); AID 2177;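 active means inhibition above the screen-wide mean plus 3 SD, limit set per campaign, cut at about 26% in these data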;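 further: 0% = LYPLA2 with DMSO and 100% = wells lacking LYPLA2 enzyme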
# Target sequence (O95372 whole entry, looked up): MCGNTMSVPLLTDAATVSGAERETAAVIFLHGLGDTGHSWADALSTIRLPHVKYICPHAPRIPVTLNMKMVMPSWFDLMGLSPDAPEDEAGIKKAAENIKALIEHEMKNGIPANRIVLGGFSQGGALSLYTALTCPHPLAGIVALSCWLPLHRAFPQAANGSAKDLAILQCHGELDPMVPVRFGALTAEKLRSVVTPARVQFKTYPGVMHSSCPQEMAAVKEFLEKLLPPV
# PAD4 inh – PAD4 (human) enzyme inhibition; Q9UM07; recombinant PAD4, RCA probe fluorescence polarization; inhibition, % at 6.36 µM; actives 0.41% (n = 330,000); AID 485272;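 active means percent inhibition above a cutoff equal to the mean of all tested compounds plus 3 SD, cut at about 15% in these data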;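 further: 0% = PAD4 with RCA probe and DMSO and 100% = probe without PAD4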
# PAD4 FP conf – PAD4 (human) inhibition, confirmed | actives 28% (n = 1,200) | AID 488796 | shares compounds with PAD4 inh | inhibition, % at 6.36 µM | recombinant PAD4, RCA probe fluorescence polarization;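 active means mean inhibition across replicates above the hit cutoff set by the earlier primary screen, cut at about 15% in these data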;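 further: inhibitors block active-site labeling by the probe so polarization falls; 0% = PAD4 with probe and DMSO and 100% = probe without PAD4 enzyme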
# Active calls of the source: *; . = not tested or not shown.
SMILES,Fam108B counter,PME-1 primary,LYPLA1 counter,GSTO1 inh,LYPLA2 counter,PAD4 inh,PAD4 FP conf
Cc1ccc(-n2nc(C)c3c2OC(N)=C(C#N)C3c2ccc(F)cc2)cc1 (stereo unspecified),6,5,3,42*,3,43*,-1
NC1=NC(=Nc2cccc(S(N)(=O)=O)c2)c2ccccc21,0,1,-1,7,2,1,.
O=[N+]([O-])c1ccc(S(=O)(=O)c2cccc(C(F)(F)F)c2)nc1,1,2,3,16,4,6,.
Cc1ccccc1C(=O)N1CCN(c2ccc(NC(=S)NC(=O)c3ccco3)cc2)CC1,3,-2,-3,4,8,2,.
COc1ccc(NC(=O)COC(=O)C2CC3C=CC2C3)cc1 (stereo unspecified),-2,-2,4,0,7,0,.
O=C(O)c1ccccc1Sc1c([N+](=O)[O-])cc(C(F)(F)F)cc1[N+](=O)[O-],5,-2,2,36*,1,45*,26*
COC(=O)c1cc(NC(=O)CSC2=NCCS2)cc(C(=O)OC)c1,-1,-4,-2,-3,6,18*,15*
NS(=O)(=O)c1ccc(CCNC(=O)CCc2nc3sc4c(c3c(=O)[nH]2)CCCC4)cc1,0,-12,-5,12,0,3,.
COc1ccc(/C=C/C(=O)OCC(=O)c2c(N)n(C)c(=O)n(C)c2=O)c(OC)c1,-2,5,3,6,7,19*,4
CCN(Cc1ccccc1)C(=O)c1ccc2c(=O)n3c(nc2c1)CCC3,-1,-3,1,5,0,0,.
CC1=NN(c2ccc(Cl)cc2)C(=O)C1C(c1ccccc1O)c1c(C)[nH]n(-c2ccc(Cl)cc2)c1=O (stereo unspecified),17,12,7,72*,21,67*,-8
Cc1nc(C(=O)NC2CCOCC2)sc1C1(C)CC(c2ccccc2)=NO1 (stereo unspecified),4,1,3,3,8,-3,.
COc1ccc(/C=N/Nc2nncn2N)cc1Br,0,-2,-6,29,-5,53*,3
C(=Nc1ccc(Nc2ccccc2)cc1)c1ccc2ccccc2c1,2,1,1,34,7,24*,3
CCCOc1ccc(/C(O)=C2/C(=O)C(=O)N(c3cc(C)on3)C2c2ccc(C(=O)OC)cc2)cc1 (stereo unspecified),-3,3,4,-9,9,-4,.
N#CCCn1[nH]c(-c2ccccc2)cc1=O,-2,2,-2,39*,-2,51*,3
COc1ccc(-c2c3c(cc4ncn(Cc5ccccc5)c24)COC3=O)cc1,.,-3,4,.,11,1,.
CCOC(=O)C1=C(C)N=c2s/c(=C/c3ccc(OCC(=O)O)cc3)c(=O)n2C1c1cc(OC)c(OC)c(OC)c1 (stereo unspecified),-2,-10,-1,-4,-3,25*,4
COC1=C(Nc2ccc(O)cc2)C(=O)c2ccccc2C1=O,6,12,5,34,6,-11,.
COC(=O)c1ccc(C(=O)OC)c(NC(=O)CSc2n[nH]c(N)n2)c1,.,.,.,.,.,0,.
CCOc1ccc2c(O)csc2c1,-5,-5,0,3,-4,24*,20*
CCCCCCCNC(=O)C1(CC2CC(c3ccc(Cl)cc3)=NO2)CCNCC1 (stereo unspecified),1,2,-4,-3,-2,1,.
COc1cc(/C=C2\CC/C(=C\c3cc(OC)c(OC)c(OC)c3)C2=O)cc(OC)c1OC,-3,-8,-1,0,-2,-3,.
COc1ccc(C)cc1N(CC(=O)NCCSCc1cccc(Cl)c1)S(C)(=O)=O,2,2,2,3,0,-1,.
O=C(CNC(=O)c1cccc(F)c1)NC1CC1,.,.,.,.,.,4,.
SMILES,Fam108B counter,PME-1 primary,LYPLA1 counter,GSTO1 inh,LYPLA2 counter,PAD4 inh,PAD4 FP conf
COc1ccc(/C=C\C(=O)O[C@@H]2C(O)C(O[C@@H]3OC(C)[C@H](O[C@@H]4OCC(O[C@H]5O[C@H](CO)[C@@H](O)C(O)C5O)C(O)C4O)C(O)C3O)[C@H](OC(=O)[C@]34CCC(C)(C)C[C@@H]3C3=CCC5[C@@]6(C)CC(O)C(O[C@@H]7OC(CO)C(O)[C@H](O)[C@H]7O)[C@@](C)(C(=O)O)C6CC[C@@]5(C)[C@]3(CO)CC4)O[C@H]2C)cc1 (stereo partly specified),.,.,.,.,.,-7,.
C(=C\c1nccc2c1[nH]c1ccccc12)/c1ccccc1,-2,-15,-9,-9,-17,0,.
Cc1cc(C(=O)CSc2nc(N)cc(=O)[nH]2)c(C)n1CC1CCCO1 (stereo unspecified),.,.,.,.,.,28*,15*
COc1cccc(C2C(C(=O)Nc3ccccc3)=C(C)N=c3s/c(=C/c4ccc(OCC(=O)O)cc4)c(=O)n32)c1 (stereo unspecified),-13,-14,-9,-10,-11,19*,3
O=C(NCCCN1CCOCC1)c1cc2c([nH]c3ccccc32)c(-c2cccc(Br)c2)n1,-8,-9,-19,-17,-21,46*,31*
CC1CC(C)CN(S(=O)(=O)CC23CCC(CC2=O)C3(C)C)C1 (stereo unspecified),2,-3,1,2,-4,2,.
CC(=O)OCCNc1cc(SCc2ccco2)c2nonc2c1[N+](=O)[O-],10,1,-7,24,-2,16*,-4
COC(=O)c1c(NC(=O)c2ccco2)sc(C(=O)N(C)C)c1C,0,-8,-3,11,-12,19*,16*
COc1ccccc1N(CC(=O)Nc1ccc2c(c1)OCCO2)S(=O)(=O)c1ccc(C)cc1,4,-5,-3,1,-3,-3,.
CC(=O)N1CCN(S(=O)(=O)c2cccc(C(=O)OCC(=O)N(CCC#N)c3ccc(F)cc3)c2)CC1,.,19,14,.,24,29*,3
COc1cc(/C=C/C(=O)OCC(=O)N(C)Cc2ccccc2)cc(OC)c1OC,.,.,.,.,.,26*,-5
COc1cc(-c2nc(C(=O)NCC3CCCO3)cc3c2[nH]c2ccccc23)cc(OC)c1OC (stereo unspecified),-6,-5,-15,-8,-14,33*,38*
CCc1nnc(N/N=C/c2c(Cl)cccc2Cl)n1N,6,2,1,16,1,21*,2
O=C(c1ccc(S(=O)(=O)Cc2ccccc2F)c([N+](=O)[O-])c1)N1CCCCCC1,2,6,-4,4,-2,4,.
Cc1oc2c(C)c(O)ccc2c(=O)c1-c1ccc2ccccc2n1,1,-4,-2,1,-1,84*,-6
Cc1nn(-c2cccc(Cl)c2)c2c1C(c1ccncc1)C(C#N)=C(N)O2 (stereo unspecified),2,6,-2,7,3,34*,6
CC12CCC(C(=Nc3ccc(N=C4C(=O)C5(C)CCC4C5(C)C)cc3)C1=O)C2(C)C,3,9,2,8,4,45*,-3
COc1ccccc1-c1nc(C(=O)NCC2CCCO2)cc2c1[nH]c1ccccc12 (stereo unspecified),-2,-11,-1,-17,-7,37*,33*
